Records with an inconclusive call do not appear. The source made the active and inactive calls. Unless noted, calls follow the shape of the dose curve; as a rule, active = well fitted curve in the direction sought with a large enough effect; inconclusive = small, poorly fitted or top-dose-only effect, or another doubt; inactive = no such curve, though single readings can be large; an effect the other way counts as inactive or inconclusive.
Assays:
[1] = Cell Viability - Jurkat (AID 426;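 active = dose-dependent loss of cell ATP signal giving a full or clear fitted curve, ranked by lower potency value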; also: potency is read from the fitted curve at half-maximal effect); details: qHTS
In short: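 Cytotoxicity was scored as loss of cellular ATP, measured by luciferase-based luminescence, in Jurkat clone E6-1 cells after 40 h compound treatment; tamoxifen and doxorubicin served as positive controls.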

[2] = Cell Viability - Hek293 (AID 427;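 active = compounds whose dose-response curve shows a full or clear partial loss of cell viability, called from curve shape rather than a numeric limit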;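 also: potency is read from the fitted curve at half-maximal effect; cells exposed to compound for 40 hours at 37 °C before reading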); details: qHTS
In short: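 HEK293 cells in complete medium were exposed to compound for 40 hr at 37 °C, then cellular ATP was read by CellTiter-Glo luminescence. Data were normalized to DMSO (basal) and 100 uM tamoxifen (100% inhibition), and AC50 came from Hill fits.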

[3] = Cell Viability - HepG2 (AID 433; calls by dose curve;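 also: potency is read from the fitted curve at half-maximal effect; potency for ATP loss meaning cytotoxicity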); details: qHTS
In short: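 Cytotoxicity is scored as loss of intracellular ATP in HepG2 cells exposed to compounds for 40 h. Concentration-response curves, normalized to DMSO and 100 uM tamoxifen, give AC50 values.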

[4] = Cell Viability - SK-N-SH (AID 435; calls by dose curve;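 also: potency is read from the fitted curve at half-maximal effect; compound exposure lasted 40 h at 37 °C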); details: SK-N-SH neuroblastoma cell viability qHTS
In short: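 Cells seeded at 1500 per well and incubated 5 hr at 37 °C. Compound added, then 40 hr at 37 °C. CellTiter-Glo added, 20 min at room temperature, luminescence read.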

[5] = biological target: Mitogen-activated protein kinase 10 (Mus musculus) (UniProt Q61831); experiment: JNK3 AlphaScreen Assay (AID 530; active = well fitted curve in either direction with a large enough effect, not every such curve was filed as active;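 also: kinase came from lysate of stimulated human HepG2 cells; signal reports phosphorylation of biotinylated GST-cJun 1-79 at Ser73 with 10 µM ATP; % is scaled to controls: 0 for no effect and ±100 for the full control effect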)
In short: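 Kinase buffer: 20 mM Tris-HCl pH 7.6, 10 mM MgCl2, 1 mM DTT, 0.1 mM Na3VO4, 0.01% Tween-20; ATP 10 uM. Substrate biotin-GST-cJun(1-79), enzyme from activated HepG2 lysates. Detection by Ser73 phospho-antibody AlphaScreen.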

[6] = Cell Viability - N2a (AID 540); details: N2a mouse neuroblastoma cell viability; activity change, negative = cytotoxicity: at 92.2 µM (top of the series); also: potency is read from the fitted curve at half-maximal effect; nearly all actives have a fitted effect of over 45% in size
In short: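 In this qHTS cytotoxicity screen, ATP-dependent luciferase luminescence reports viable N2a cells after a 40 hr compound exposure in complete culture medium. Potencies are AC50 values from standard Hill equation fits.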

[7] = Cell Viability - NIH 3T3 (AID 541); details: NIH 3T3 cell viability, qHTS; activity change, negative = cytotoxicity: at 92.2 µM (top of the series); also: potency is read from the fitted curve at half-maximal effect; nearly all actives have a fitted effect of over 25% in size
In short: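 In this cytotoxicity screen, acute toxicity is scored as an ATP drop measured by CellTiter-Glo in NIH 3T3 fibroblasts following a 40 hr, 37 °C incubation with compound.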

[8] = Cell Viability - H-4-II-E (AID 543); also: potency is read from the fitted curve at half-maximal effect; nearly all actives have a fitted effect of over 35% in size
In short: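 AC50 from Hill-modelled qHTS concentration-response curves. H-4-II-E rat hepatoma cells in complete medium, 40 hr exposure at 37 °C, viability by CellTiter-Glo ATP luminescence.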

[9] = Cell Viability - SH-SY5Y (AID 544); details: SH-SY5Y neuroblastoma cell viability; viability change, negative = cytotoxic: at 92.2 µM (top of the series); also: potency is read from the fitted curve at half-maximal effect; nearly all actives have a fitted effect of over 55% in size
In short: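 Quantitative HTS in SH-SY5Y neuroblastoma cells, 40 hr treatment at 37 °C, ATP content by luciferase luminescence; AC50 from Hill fits.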

[10] = Cell Viability - Mesenchymal (AID 546); details: mesenchymal cells viability, qHTS; activity change, negative = cytotoxicity: at 91.7 µM (top of the series);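 also: potency is read from the fitted curve at half-maximal effect; cells exposed to compound for 40 hours before reading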
In short: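 CellTiter-Glo luminescence (intracellular ATP, 20 min room temperature) after 40 hr compound exposure at 37 °C of 1000 glomerulus-derived human kidney mesenchymal cells/well; AC50 values obtained by fitting qHTS concentration-response data to the Hill equation.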

[11] = Cellular Toxicity (caspase-3) HepG2 (AID 654);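 also: cells exposed to compound for 16 hours before reading; 0% = DMSO alone and 100% = caspase signal from 100 µM tamoxifen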
In short: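 Concentration-response AC50 values reflect caspase-3/7 induction in HepG2 cells after 16 hours of compound exposure, quantified by luminescence from liberated aminoluciferin and referenced to 100 uM tamoxifen as full stimulation.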

[12] = Cellular Toxicity (caspase-3) HUV-EC-C (AID 656)
In short: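 Read-out: luminescence proportional to caspase 3/7 activity, measured 20 min after adding Caspase-Glo 3/7 reagent. Cells (HUV-EC-C) had received compound for 16 hr at 37°C. Increases relative to DMSO and 100 uM tamoxifen gave concentration-response AC50 values.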

[13] = Cellular Toxicity (caspase-3) SHSY5Y (AID 657)
In short: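 Cells plated and incubated 5 h at 37 °C, dosed over a concentration range, incubated 16 h, then given Caspase-Glo 3/7 reagent for 1 h at room temperature before luminescence reading. Staurosporine (10 uM) defined full stimulation.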

[14] = Cellular Toxicity (caspase-3) BJ (AID 658); details: Potency: caspase-3 activation;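 also: 0% = DMSO basal and 100% = 10 µM staurosporine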
In short: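 Caspase-Glo 3/7 luminescence, read 1 hr after reagent at room temperature, in normal BJ fibroblasts exposed 16 hours at 37 °C. AC50 values from Hill-equation concentration-response, scaled between DMSO basal and 10 uM staurosporine as 100%.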

[15] = Cellular Toxicity (caspase-3) MRC-5 (AID 659);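 also: 0% = DMSO basal and 100% = 10 µM staurosporine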
In short: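 Luminescent Caspase-Glo 3/7 read-out (1 h, room temperature) after a 16 h, 37 °C compound exposure of MRC-5 lung fibroblasts at 1500 cells/well. Concentration-response AC50 from Hill equation; 0% DMSO, 100% 10 uM staurosporine.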

[16] = Cellular Toxicity (caspase-3) Mesangial (AID 660); details: mesangial cells, normalized: DMSO 0%, 100 µM tamoxifen 100%; at 91.7 µM (top of the series);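 also: cells exposed to compound for 16 h before the caspase read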
In short: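 AC50 values come from Hill-equation fits of caspase 3/7 activation, measured as Caspase-Glo luminescence in human glomerular mesangial cells exposed to compound for 16 h at 37 °C; 100% set by 100 uM tamoxifen.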

[17] = Cellular Toxicity (caspase-3) H-4-II-E (AID 663); details: H-4-II-E rat hepatoma; Potency: caspase-3 activation; caspase-3 activation: at 92.2 µM (top of the series), scaled: DMSO 0%, 100 µM tamoxifen 100%;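 also: cells exposed to compound for 16 hr before readout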
In short: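 Caspase 3/7 activation measured by luminescent aminoluciferin substrate cleavage after 16 hr compound treatment of H-4-II-E cells in complete medium. Increase normalized between DMSO (basal) and 100 uM tamoxifen (100%); Hill-equation AC50 from concentration-response.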

[18] = Cellular Toxicity (caspase-3) Hek293 (AID 664); details: HEK293 caspase-3 activation, DMSO = 0%, 100 µM tamoxifen = 100%; at 92.2 µM (top of the series);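 also: cells exposed to compound for 16 h at 37 °C before readout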
In short: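 Apoptosis readout: Caspase-Glo 3/7 signal in human HEK293 cells following 16-hour compound incubation. Responses scaled between DMSO baseline and 100 uM tamoxifen.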

[19] = Cellular Toxicity (caspase-3) N2a (AID 665); details: Potency: caspase-3 activation;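 also: compound exposure lasted 16 h at 37 °C before readout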
In short: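 Concentration-response qHTS: compound-induced caspase-3/7 luminescence in N2a cells (16 h, 37 °C), relative to DMSO and 10 uM staurosporine controls; AC50 obtained using the standard Hill equation.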

[20] = Cellular Toxicity (caspase-3) Renal Proximal Tubule (AID 667);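 also: cells exposed to compound for 16 hours at 37 °C before detection; 0% = DMSO basal and 100% = 10 µM staurosporine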
In short: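 In qHTS format, rat primary proximal tubule cells seeded at 1000 per well are exposed to compounds for 16 hours at 37 °C. An increase in Caspase-Glo 3/7 luminescence indicates caspase activation.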

[21] = biological target: Cytochrome P450 3A4 (Homo sapiens) (UniProt P08684); experiment: qHTS Assay for Inhibitors and Substrates of Cytochrome P450 3A4 (AID 884); also: potency is read from the fitted curve at half-maximal effect; nearly all actives have a fitted effect of over 50% in size
In short: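 Luminescent readout of luciferin produced by CYP3A4 (20 nM) dealkylation of Luciferin-PPXE, 25 uM (its KM). NADPH-driven reaction ran 60 min at RT after 10 min compound preincubation; data scaled to 57 uM ketoconazole as 100% inhibition.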

[22] = biological target: Cytochrome P450 3A4 (Homo sapiens) (UniProt P08684); experiment: qHTS Assay for Activators of Cytochrome P450 3A4 (AID 885); also: nearly all actives have a fitted effect of over 65% in size
In short: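 Human CYP3A4 dealkylates Luciferin-PPXE to luciferin, which luciferase detection converts to light. Substrate was at its KM (25uM), buffer 200mM KPO4, reaction 60 min at RT.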

[23] = Cell Viability - LYMP2-001 (AID 921); also: potency is read from the fitted curve at half-maximal effect; nearly all actives have a fitted effect of over 70% in size
In short: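 qHTS, 1536-well; lymphoblastoid cells, 24 hr compound, 37 C; ATP by CellTiter-Glo, 30 min RT; luminescence; Hill-fit AC50.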

[24] = MultiTox-Fluor Cytotoxicity Assay - LYMP1-001 - Dead Cells (AID 946); also: potency is read from the fitted curve at half-maximal effect
In short: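 LYMP1-001 lymphoblastoid cells (2500/well) treated 16 h at 37 C. Dead-cell protease cleavage of bis-AAF-R110 read at Ex/Em 485/520. Normalized to DMSO and 15 uM tetraoctylammonium bromide; AC50 from Hill fits.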

[25] = MultiTox-Fluor Cytotoxicity Assay - LYMP1-001 - Live Cells (AID 947); also: potency is read from the fitted curve at half-maximal effect
[26] = MultiTox-Fluor Cytotoxicity Assay - LYMP1-002 - Live Cells (AID 955); also: potency is read from the fitted curve at half-maximal effect
In short: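 In this qHTS viability format, lymphoblastoid cells (LYMP1-002, human) received compound for 16 hr at 37 C. Fluorogenic GF-AFC cleavage by viable cells was detected at 405/510 nm after 1 h at room temperature.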

[27] = MultiTox-Fluor Cytotoxicity Assay - LYMP1-003 - Dead Cells (AID 961); also: potency is read from the fitted curve at half-maximal effect; nearly all actives have a fitted effect of over 70% in size
In short: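 LYMP1-003 human lymphoblastoid cells (2500/well) exposed to compound 16 h at 37 C in complete medium; dead-cell protease read with bis-AAF-R110 fluorescence (Ex/Em 485/520) after 60 min at room temperature. Normalized to DMSO and 15 uM tetraoctylammonium bromide; AC50 from Hill fit.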

[28] = MultiTox-Fluor Cytotoxicity Assay - LYMP1-003 - Live Cells (AID 962); also: potency is read from the fitted curve at half-maximal effect
In short: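 Human lymphoblastoid line LYMP1-003 in complete culture medium, treated 16 hr with titrated compounds. Viable cells quantified via cell-permeant GF-AFC substrate fluorescence; AC50 derived by Hill fitting.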

[29] = Cell Viability - LYMP1-003 - Assay at 24 hr (AID 963); also: potency is read from the fitted curve at half-maximal effect
In short: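 The lymphoblastoid line was treated with titrated compounds for 24 hours, and viable cell number estimated from luciferase-based ATP luminescence.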

[30] = Cell Viability - LYMP1-003 - Assay at 40 hr (AID 964); also: potency is read from the fitted curve at half-maximal effect; nearly all actives have a fitted effect of over 60% in size
In short: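 Acute toxicity is scored as a concentration-dependent loss of intracellular ATP in LYMP1-003 cells (2500/well, complete medium) after 40 hr at 37 C, measured by CellTiter-Glo luminescence; AC50 values derive from standard Hill modelling.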

[31] = Cell Viability - LYMP2-003 (AID 965);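 also: potency is read from the fitted curve at half-maximal effect; cells exposed to compounds for 24 h before reading; nearly all actives have a fitted effect of over 50% in size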
In short: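 Acute cytotoxicity is scored as a concentration-dependent drop in intracellular ATP, measured by luciferase luminescence in human lymphoblastoid cells treated for 24 hours at 37 C. AC50 values derive from Hill-equation modelling.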

[32] = Cell Viability - LYMP2-004 (AID 966); also: potency is read from the fitted curve at half-maximal effect; nearly all actives have a fitted effect of over 65% in size
In short: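 Viable-cell number estimated from ATP luminescence (CellTiter-Glo) in 2500 human lymphoblastoid cells/well after 24 hr at 37 C with compound. AC50 fitted to the standard Hill equation.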

[33] = Cell Viability - LYMP2-005 (AID 967); also: potency is read from the fitted curve at half-maximal effect
In short: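 qHTS viability screen in LYMP2-005 cells: 24 h at 37 C with compound, ATP luminescence via CellTiter-Glo, AC50 from Hill curves.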

Chain of Cytochrome P450 3A4 (Homo sapiens) (P08684 whole entry, looked up): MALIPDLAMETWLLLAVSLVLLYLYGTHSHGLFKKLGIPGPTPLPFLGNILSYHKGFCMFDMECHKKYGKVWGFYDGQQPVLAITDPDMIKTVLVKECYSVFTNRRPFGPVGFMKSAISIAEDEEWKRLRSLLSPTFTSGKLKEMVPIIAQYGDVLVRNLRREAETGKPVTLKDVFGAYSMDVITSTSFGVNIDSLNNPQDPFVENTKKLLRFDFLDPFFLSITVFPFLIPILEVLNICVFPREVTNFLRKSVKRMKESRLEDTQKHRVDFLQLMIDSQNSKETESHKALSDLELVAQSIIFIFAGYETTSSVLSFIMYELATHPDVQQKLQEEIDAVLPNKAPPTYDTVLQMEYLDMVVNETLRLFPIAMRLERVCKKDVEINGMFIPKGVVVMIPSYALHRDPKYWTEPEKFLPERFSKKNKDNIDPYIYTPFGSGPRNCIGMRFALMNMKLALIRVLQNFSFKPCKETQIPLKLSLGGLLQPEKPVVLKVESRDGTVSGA

CNc1ccc(O)cc1
inactive: Potency [5] | Potency [11] | Potency [12] | Potency [13] | Potency [14] | outcome [15] | caspase-3 activation [16] -3.33% | caspase-3 activation [17] -5.23% | caspase-3 activation [18] -11.1% | Potency [19] | outcome [20] | Potency [22]
active: Potency [1] 2.14 µM | Potency [2] 40.8 µM | Potency [3] 59.6 µM | Potency [4] 23.5 µM | Potency [6] 31.6 µM | Potency [7] 25.1 µM | Potency [8] 20 µM | Potency [9] 2 µM | Potency [10] 31.6 µM | Potency [21] 12.6 µM | Potency [23] 3.16 µM | Potency [24] 25.1 µM | Potency [25] 31.6 µM | Potency [26] 12.6 µM | Potency [27] 12.6 µM | Potency [28] 31.6 µM | Potency [29] 25.1 µM | Potency [30] 25.1 µM | Potency [31] 5.01 µM | Potency [32] 5.01 µM | Potency [33] 5.01 µM

— PubChem BioAssay (NCATS)
